Peg3 prom inh = Peg3 promoter-driven luciferase inhibitors, primary screen, cell-based, HeLa, luciferase luminescence. AID 588405, 2011. HeLa PEG-Prom luciferase reporter, overnight. inhibition, % at 20 µM. 360,000 tested, 1.7% active;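 active means inhibition of at least 50% at 20 µM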
HIF-2a inh = HIF-2a reporter inhibitors, primary screen, luminescence, 786-0 RCC cells; AID 624352, 2012; 786-0 RCC cells HIF-2a reporter, luciferase luminescence, overnight; inhibition, % at 18.8 µM; 360,000 tested, 0.72% active;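 active means inhibition of the luminescence signal of 40% or more relative to plate controls, in a single-dose primary screen at 18.75 µM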
LMP1 NFkB inh = EBV LMP1-driven NF-kappaB luciferase reporter inhibitors, primary screen, cell-based, luminescence, single point; LMP1-induced NF-kappaB luciferase reporter cells; 350,000 tested, 0.69% active; inhibition, % at 12.5 µM; AID 504558, 2011; in the data active means inhibition above about 41%;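 further: 0% = neutral control wells and 100% = reference inhibitor control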
Shn3 3UTR inh = reduction of Shn3 3'UTR firefly luciferase signal, primary screen, Schnurri-3 inhibitor project, cell-based, Clone20 osteoblasts, set 2; inhibition, % at 12.5 µM; 360,000 tested, 0.52% active; Clone20 osteoblast Shn3 3'UTR firefly luciferase, 24 h;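 active means mean inhibition of at least 75% with every replicate also reaching 75%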;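 further: 0% = median of neutral control wells and 100% = pilot-screen positive control compound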
TRPM1 prom inh = inhibitors of MITF-dependent TRPM1 promoter reporter, primary screen, cell-based, SK-MEL-5, single point, luciferase. SK-MEL-5 TRPM1 promoter luciferase, 24 h. inhibition, % at 12.5 µM. 330,000 tested, 0.83% active;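 active means mean inhibition across replicates of 60% or more, whatever share of single replicates reaches that level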
PAX8 reporter = inhibitors of PAX8-driven TPO luciferase reporter, primary screen, RMG-I cells, single concentration; 360,000 tested, 1.2% active; inhibition, % at 12.6 µM; SteadyGlo, 24 h;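 active means mean replicate inhibition at least 60% with every replicate also reaching 60%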;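 further: luciferase light reporting Pax8 driven TPO promoter activity; plate controls were median of neutral control wells for no effect and mitoxantrone controls for full effect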
Mdm2-MdmX confirm = retested Mdm2-MdmX interaction blockers, confirmation, cell-based, luminescence, single concentration, set 2 | 740 tested, 99% active | inhibition, % at 8 µM | SaOS-2 split-luciferase Mdm2/MdmX complementation | AID 504601, 2011 | shares compounds with HIF-2a inh;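 active means mean inhibition of the luminescence signal across two replicates at or above 26 percent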
HIF-2a inh conf = HIF-2a reporter inhibitor retest, confirmation, luminescence, 786-0 RCC cells; shares compounds with HIF-2a inh; HIF-2a luciferase reporter luminescence, overnight; inhibition, % at 18.8 µM; 1,800 tested, 56% active; AID 651580, 2012;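 active means mean inhibition across four replicates of at least 40 percent at the single tested concentration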
HIF-1a cs = HIF-1a luciferase reporter signal reduction – MiaPaCa-2 cells, single concentration, counter-screen for HIF-2a inhibitor project, confirmation | inhibition, % at 18.8 µM | 1,800 tested, 72% active | shares compounds with HIF-2a inh | MiaPaCa-2 HIF-1a luciferase reporter, desferoxamine, overnight | AID 651589, 2012;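 active means mean inhibition of the reporter signal across four replicates at the single tested dose of 50% or more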
* marks the source's active call; other numbers are inactive results. Rows were chosen to be rich in hits. Some 2.8% of all compounds tested hit in one or more screens of this group.

Screening C=CS(=O)(=O)N(Cc1ccc(Cl)c(Cl)c1)C[C@@H](O)CO returned Peg3 prom inh 69*, HIF-2a inh 1, LMP1 NFkB inh 25, Shn3 3UTR inh 4, TRPM1 prom inh -32 and Mdm2-MdmX confirm 94*.
`COCC(=O)N(C)C[C@@H]1Oc2cc(C3=CCCC3)ccc2S(=O)(=O)N([C@H](C)CO)C[C@H]1C` gave PAX8 reporter -28.
For O=C(NC12CC3CC(CC(C3)C1)C2)c1ccc(Br)o1 the results were Peg3 prom inh -7, HIF-2a inh -23, LMP1 NFkB inh 8, Shn3 3UTR inh 35, TRPM1 prom inh -2 and PAX8 reporter -7.
`C[C@@H]1CCCCO[C@@H](CN(C)S(=O)(=O)c2cn(C)cn2)[C@@H](C)CN([C@@H](C)CO)C(=O)c2cc(NC(=O)Nc3ccccc3)ccc2O1` gave PAX8 reporter -11.
`O=C(NCc1ccccc1)c1nc(S(=O)(=O)Cc2ccccc2)ncc1Cl` gave Peg3 prom inh 105*, HIF-2a inh 85*, LMP1 NFkB inh -14, Shn3 3UTR inh 94*, TRPM1 prom inh 49, PAX8 reporter 20, HIF-2a inh conf 90* and HIF-1a cs 70*.
`Cc1ccc(-n2nnnc2Sc2ccc(S(=O)(=O)NCCN(C)C)cc2[N+](=O)[O-])cc1` gave Peg3 prom inh 100*, HIF-2a inh 77*, LMP1 NFkB inh 47*, Shn3 3UTR inh -46, TRPM1 prom inh 92*, PAX8 reporter inconclusive, HIF-2a inh conf 18 and HIF-1a cs 106*.
`COc1ccc([C@H]2C[C@H](O)[C@@H](n3cc(-c4ccc(F)cc4)nn3)CN2Cc2cccs2)cc1` gave Peg3 prom inh 69*, HIF-2a inh 77*, LMP1 NFkB inh 39, Shn3 3UTR inh 43, PAX8 reporter inconclusive, HIF-2a inh conf 30 and HIF-1a cs 104*.
For COc1cccc(-c2ccc3ncnc(NCc4ccc5c(c4)OCO5)c3c2)c1 the results were Peg3 prom inh -25, HIF-2a inh -35, LMP1 NFkB inh 22, Shn3 3UTR inh -3, TRPM1 prom inh -7, PAX8 reporter -11 and Mdm2-MdmX confirm 85*.
For NC(Cc1ccc(C(F)(F)F)cc1)c1csc(Nc2cnccn2)n1 (stereo not given) the results were Peg3 prom inh 2, HIF-2a inh -28, Shn3 3UTR inh 1 and PAX8 reporter 18.
O=C(c1ccc(S(=O)(=O)c2ccc(F)cc2)c([N+](=O)[O-])c1)N1CCCCCC1 was read as Peg3 prom inh 18, HIF-2a inh 53*, LMP1 NFkB inh 19, Shn3 3UTR inh 92*, TRPM1 prom inh 48, PAX8 reporter -24, HIF-2a inh conf 3 and HIF-1a cs 49.
Screening C[C@H]1CN([C@@H](C)CO)C(=O)Cc2cc(NC(=O)C3CC3)ccc2O[C@H]1CN(C)S(=O)(=O)c1ccccc1 returned PAX8 reporter 1.
Screening CCOC(=O)c1c(SCCN2CCCC2)n(-c2ccccc2)c(=S)n(-c2ccccc2)c1=O returned Peg3 prom inh 100*, HIF-2a inh 78*, LMP1 NFkB inh 8, Shn3 3UTR inh inconclusive, TRPM1 prom inh 96*, PAX8 reporter 59, HIF-2a inh conf 93* and HIF-1a cs 102*.
CO[C@H]1CN(C)C(=O)c2ccc(NC(=O)C3CCCCC3)cc2OC[C@H](C)N(Cc2cccnc2)C[C@H]1C was read as PAX8 reporter 11.
O=C(CCCCCNc1nc(=S)[nH]c2ccccc12)NCc1ccccc1Cl was read as PAX8 reporter -11.
Screening O=C(Nc1ccc2c(c1)OCO2)Nc1ccc2c(c1)OCO2 returned Peg3 prom inh -244, HIF-2a inh -214, LMP1 NFkB inh -21, Shn3 3UTR inh -106, TRPM1 prom inh -71 and PAX8 reporter -193.
For O=C(CCc1ccccc1)OCCN1CCOCC1 the results were Peg3 prom inh -13, HIF-2a inh -1, LMP1 NFkB inh -3, Shn3 3UTR inh -25 and TRPM1 prom inh 2.
For CCC[C@H](CN[C@@H](CNC)[C@H](C)CC)NCCc1cc(C(F)(F)F)cc(C(F)(F)F)c1 the results were Peg3 prom inh 99*, HIF-2a inh 12, LMP1 NFkB inh -17, Shn3 3UTR inh 58, TRPM1 prom inh 103*, PAX8 reporter 97* and Mdm2-MdmX confirm 103*.
`O=C(c1cccc(F)c1)N1C[C@H]2[C@@H](c3ccccc31)[C@H](CO)N2C(=O)C1CCOCC1` gave PAX8 reporter -9.
Screening Clc1ccc(-c2nnc(Sc3nc4ccccc4o3)c3ccccc23)cc1 returned Peg3 prom inh 25, HIF-2a inh 24, LMP1 NFkB inh -15, Shn3 3UTR inh -24 and TRPM1 prom inh -22.
`O=C(Nc1ccc(C(F)(F)F)cc1)N1CCN(c2ccnc3cc(Cl)ccc23)CC1` gave Peg3 prom inh 38, HIF-2a inh 45*, LMP1 NFkB inh 29, TRPM1 prom inh -2, PAX8 reporter 5, HIF-2a inh conf 16 and HIF-1a cs 76*.
Screening O=C1OC[C@@H](c2ccccc2)n2cc(/C=C/c3ccccc3)cc21 returned PAX8 reporter 3.

Assay outcomes deposited in PubChem BioAssay by several laboratories.
